# Measurements: the supplement of paper PMC10037445
# Over roughly 2,900 compounds, “NF-kB SEAP reporter activity, fold change vs agonist alone” has its median near 0.99; the highest 2% begin near 2.6. The list comes from a sample in which the highest values are over-represented; it also holds similar structures and randomly drawn compounds.
# Experiments:
# RAW-Dual [1] = assay: NF-kB SEAP reporter activity, fold change vs agonist alone; higher = enhanced NF-kB activity
# In short: (§1)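 Library stock was pin-tooled at 50 nL into 384-well plates of RAW-Dual macrophages (50,000 cells/well, DMEM), followed 1 h later by a PRR agonist, and the cells were kept at 37 °C, 5% CO2. Supernatant collected after 20 hours was read for IRF by QuantiLuc luminescence and for NF-κB by QuantiBlue absorbance at 620 nm. Reporter activity is fold change over agonist-alone wells, and a well counted as cytotoxic when its IncuCyte confluency was below 70% of agonist controls in both mask sets.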
# RAW-Dual [2] = assay: NF-kB SEAP reporter activity, fold change vs agonist alone; cytotoxicity flag (confluency mask): not cytotoxic; higher = enhanced NF-kB activity
# In short: as §1
# RAW-Dual [3] = assay: NF-kB SEAP reporter activity, fold change vs agonist alone; cytotoxicity flag (confluency mask): cytotoxic (confluency <70% of control); higher = enhanced NF-kB activity
# In short: as §1
# [4] = agonist: ODN 1826 (TLR9) 0.5 ug/mL
# [5] = agonist: Pam2CSK4 (TLR2/6) 0.1 ug/mL
# [6] = agonist: Pam3CSK4 (TLR2/1) 0.1 ug/mL
# [7] = library stock concentration (final ~1000-fold dilution): 10 mM, cytotoxicity flag (confluency mask): not cytotoxic, agonist: Imiquimod (TLR7) […]
# [8] = library stock concentration (final ~1000-fold dilution): 10 mM, cytotoxicity flag (confluency mask): not cytotoxic, agonist: MPLA (TLR4) […]
# [9] = library stock concentration (final ~1000-fold dilution): 10 mM, cytotoxicity flag (confluency mask): cytotoxic (confluency <70% of control), agonist: Imiquimod (TLR7) […]
# [10] = library stock concentration (final ~1000-fold dilution): 10 mM, cytotoxicity flag (confluency mask): cytotoxic (confluency <70% of control), agonist: MPLA (TLR4) […]
structure (smiles),measurement,setting,value
Nc1ccn(CC(CO)OCP(=O)(O)O)c(=O)n1 (configuration not stated),NF-kB SEAP reporter activity,"RAW-Dual [1]; library stock concentration (final ~1000-fold dilution): 10 mM water, cytotoxicity flag (confluency mask): not cytotoxic, agonist: Imiquimod (TLR7) […]",0.956
same,NF-kB SEAP reporter activity,"RAW-Dual [1]; library stock concentration (final ~1000-fold dilution): 10 mM water, cytotoxicity flag (confluency mask): not cytotoxic, agonist: MPLA (TLR4) […]",1.04
Nc1ccn(CC(CO)OCP(=O)(O)O)c(=O)n1 (configuration not stated) (library stock concentration (final ~1000-fold dilution): 10 mM water),NF-kB SEAP reporter activity,RAW-Dual [2]; agonist: LPS (TLR4) 0.1 ug/mL,1.2
same,NF-kB SEAP reporter activity,RAW-Dual [2]; [4],1.23
same,NF-kB SEAP reporter activity,RAW-Dual [2]; [5],1.32
same,NF-kB SEAP reporter activity,RAW-Dual [2]; [6],1.29
O=C(c1cn(Cc2cncn2Cc2ccc(Br)cc2)cc1-c1cccc2ccccc12)N1CCOCC1,NF-kB SEAP reporter activity,RAW-Dual [1]; [7],1.35
same,NF-kB SEAP reporter activity,RAW-Dual [1]; [8],1.46
O=C(c1cn(Cc2cncn2Cc2ccc(Br)cc2)cc1-c1cccc2ccccc12)N1CCOCC1 (library stock concentration (final ~1000-fold dilution): 10 mM),NF-kB SEAP reporter activity,RAW-Dual [2]; agonist: LPS (TLR4) 0.1 ug/mL,2.82
same,NF-kB SEAP reporter activity,RAW-Dual [2]; [4],1.54
same,NF-kB SEAP reporter activity,RAW-Dual [2]; [5],0.96
same,NF-kB SEAP reporter activity,RAW-Dual [2]; [6],1.16
O=C1NC(=O)C(c2cn3c4c(cccc24)CCC3)C1c1c[nH]c2ccccc12 (configuration not stated) (library stock concentration (final ~1000-fold dilution): 10 mM),NF-kB SEAP reporter activity,RAW-Dual [2]; agonist: LPS (TLR4) 0.1 ug/mL,3.41
same,NF-kB SEAP reporter activity,RAW-Dual [2]; [4],2.7
same,NF-kB SEAP reporter activity,RAW-Dual [2]; [5],1.49
same,NF-kB SEAP reporter activity,RAW-Dual [2]; [6],1.4
O=C1NC(=O)C(c2cn3c4c(cccc24)CCC3)C1c1c[nH]c2ccccc12 (configuration not stated),NF-kB SEAP reporter activity,RAW-Dual [1]; [7],2.44
same,NF-kB SEAP reporter activity,RAW-Dual [1]; [8],1.84
Cl.Clc1cccc(-c2nnnn2Cc2cccnc2)c1Cl (library stock concentration (final ~1000-fold dilution): 10 mM),NF-kB SEAP reporter activity,RAW-Dual [2]; agonist: LPS (TLR4) 0.1 ug/mL,1.07
same,NF-kB SEAP reporter activity,RAW-Dual [2]; [4],0.95
same,NF-kB SEAP reporter activity,RAW-Dual [2]; [5],1.04
same,NF-kB SEAP reporter activity,RAW-Dual [2]; [6],0.958
Cl.Clc1cccc(-c2nnnn2Cc2cccnc2)c1Cl,NF-kB SEAP reporter activity,RAW-Dual [1]; [7],1
same,NF-kB SEAP reporter activity,RAW-Dual [1]; [8],1.06
CC1COC2Cn3cc(C(=O)NCc4ccc(F)cc4F)c(=O)c(O)c3C(=O)N12 (configuration not stated) (library stock concentration (final ~1000-fold dilution): 10 mM),NF-kB SEAP reporter activity,RAW-Dual [2]; agonist: LPS (TLR4) 0.1 ug/mL,1.38
same,NF-kB SEAP reporter activity,RAW-Dual [2]; [4],1.03
same,NF-kB SEAP reporter activity,RAW-Dual [2]; [5],0.808
same,NF-kB SEAP reporter activity,RAW-Dual [2]; [6],0.866
CC1COC2Cn3cc(C(=O)NCc4ccc(F)cc4F)c(=O)c(O)c3C(=O)N12 (configuration not stated),NF-kB SEAP reporter activity,RAW-Dual [1]; [7],0.969
same,NF-kB SEAP reporter activity,RAW-Dual [1]; [8],1.11
CCC(=O)Nc1cccc(Oc2nc(Nc3ccc(N4CCN(C)CC4)cc3OC)ncc2Cl)c1,NF-kB SEAP reporter activity,RAW-Dual [1]; [9],1.1
same,NF-kB SEAP reporter activity,RAW-Dual [1]; [10],1.7
Cc1cc(Nc2ncc3c(n2)N(C)C(=O)N(c2cc(NC(=O)c4cccc(C(F)(F)F)c4)ccc2C)C3)n(C)n1 (library stock concentration (final ~1000-fold dilution): 10 mM),NF-kB SEAP reporter activity,RAW-Dual [3]; agonist: LPS (TLR4) 0.1 ug/mL,0.283
same,NF-kB SEAP reporter activity,RAW-Dual [3]; [4],0.186
same,NF-kB SEAP reporter activity,RAW-Dual [3]; [5],0.0623
same,NF-kB SEAP reporter activity,RAW-Dual [3]; [6],0.124
CCC1C(=O)N(C)c2cnc(Nc3ccc(C(=O)NC4CCC(N5CCN(CC6CC6)CC5)CC4)cc3OC)nc2N1C(C)C (configuration not stated),NF-kB SEAP reporter activity,RAW-Dual [1]; [7],0.55
same,NF-kB SEAP reporter activity,RAW-Dual [1]; [8],0.684
COc1cc(C(=O)NC2CCN(C)CC2)ccc1Nc1ncc2c(n1)N(C1CCCC1)CC(F)(F)C(=O)N2C,NF-kB SEAP reporter activity,RAW-Dual [1]; [9],1.71
same,NF-kB SEAP reporter activity,RAW-Dual [1]; [10],2.85
CCC(=O)Nc1cccc(Oc2nc(Nc3ccc(N4CCN(C)CC4)cc3OC)ncc2Cl)c1 (library stock concentration (final ~1000-fold dilution): 10 mM),NF-kB SEAP reporter activity,RAW-Dual [3]; agonist: LPS (TLR4) 0.1 ug/mL,1.65
same,NF-kB SEAP reporter activity,RAW-Dual [3]; [4],0.875
same,NF-kB SEAP reporter activity,RAW-Dual [3]; [5],0.603
same,NF-kB SEAP reporter activity,RAW-Dual [3]; [6],1.02
C=CC(=O)Nc1cccc(Nc2nc(Nc3ccc(NC4CN(CCF)C4)cc3OC)ncc2C(F)(F)F)c1 (library stock concentration (final ~1000-fold dilution): 10 mM),NF-kB SEAP reporter activity,RAW-Dual [2]; agonist: LPS (TLR4) 0.1 ug/mL,0.561
same,NF-kB SEAP reporter activity,RAW-Dual [2]; [4],0.536
same,NF-kB SEAP reporter activity,RAW-Dual [2]; [5],0.359
same,NF-kB SEAP reporter activity,RAW-Dual [2]; [6],0.725
COc1cc(OC2CCN(C)CC2)ccc1Nc1ncc2c(n1)n(C1CCCC1)c(=O)n2C (library stock concentration (final ~1000-fold dilution): 10 mM),NF-kB SEAP reporter activity,RAW-Dual [2]; agonist: LPS (TLR4) 0.1 ug/mL,1.17
same,NF-kB SEAP reporter activity,RAW-Dual [2]; [4],0.955
same,NF-kB SEAP reporter activity,RAW-Dual [2]; [5],0.964
same,NF-kB SEAP reporter activity,RAW-Dual [2]; [6],1.16
CCC1C(=O)N(C)c2cnc(Nc3ccc(C(=O)NC4CCN(C)CC4)cc3OC)nc2N1C1CCCC1 (configuration not stated) (library stock concentration (final ~1000-fold dilution): 10 mM),NF-kB SEAP reporter activity,RAW-Dual [3]; agonist: LPS (TLR4) 0.1 ug/mL,0.276
same,NF-kB SEAP reporter activity,RAW-Dual [3]; [4],1.3
same,NF-kB SEAP reporter activity,RAW-Dual [3]; [5],1.54
same,NF-kB SEAP reporter activity,RAW-Dual [3]; [6],3.64
CCC1C(=O)N(C)c2cnc(Nc3ccc(C(=O)NC4CCN(C)CC4)cc3OC)nc2N1C1CCCC1 (configuration not stated),NF-kB SEAP reporter activity,RAW-Dual [1]; [9],2.21
same,NF-kB SEAP reporter activity,RAW-Dual [1]; [10],0.949
CCC1C(=O)N(C)c2cnc(Nc3ccc(C(=O)NC4CCC(N5CCN(CC6CC6)CC5)CC4)cc3OC)nc2N1C(C)C (configuration not stated) (library stock concentration (final ~1000-fold dilution): 10 mM),NF-kB SEAP reporter activity,RAW-Dual [2]; agonist: LPS (TLR4) 0.1 ug/mL,5.71
same,NF-kB SEAP reporter activity,RAW-Dual [2]; [4],0.977
same,NF-kB SEAP reporter activity,RAW-Dual [2]; [5],1.95
same,NF-kB SEAP reporter activity,RAW-Dual [2]; [6],0.886
COc1cc(C(=O)NC2CCN(C)CC2)ccc1Nc1ncc2c(n1)N(C1CCCC1)CC(F)(F)C(=O)N2C (library stock concentration (final ~1000-fold dilution): 10 mM),NF-kB SEAP reporter activity,RAW-Dual [3]; agonist: LPS (TLR4) 0.1 ug/mL,5.16
same,NF-kB SEAP reporter activity,RAW-Dual [3]; [4],0.745
same,NF-kB SEAP reporter activity,RAW-Dual [3]; [5],1.3
same,NF-kB SEAP reporter activity,RAW-Dual [3]; [6],3.04
Cc1cc(Nc2ncc3c(n2)N(C)C(=O)N(c2cc(NC(=O)c4cccc(C(F)(F)F)c4)ccc2C)C3)n(C)n1,NF-kB SEAP reporter activity,RAW-Dual [1]; [9],0.128
same,NF-kB SEAP reporter activity,RAW-Dual [1]; [10],0.265
COc1cc(OC2CCN(C)CC2)ccc1Nc1ncc2c(n1)n(C1CCCC1)c(=O)n2C,NF-kB SEAP reporter activity,RAW-Dual [1]; [7],1.11
same,NF-kB SEAP reporter activity,RAW-Dual [1]; [8],0.875
C=CC(=O)Nc1cccc(Nc2nc(Nc3ccc(NC4CN(CCF)C4)cc3OC)ncc2C(F)(F)F)c1,NF-kB SEAP reporter activity,RAW-Dual [1]; [7],1.26
same,NF-kB SEAP reporter activity,RAW-Dual [1]; [8],1.53
